# Inconclusive results are not listed. A call without a number means that no potency is given here. A number with no mark means an inactive call. Activity calls are given as the source filed them. The call rests on the fitted dose curve; in most records, active means well fitted cell-killing curve with a large enough effect; inconclusive means small, poorly fitted or top-dose-only effect, or effect the other way; inactive means flat fitted curve, though single readings scatter.
# Tests used:
# Test in all cases: Primary qHTS to identify gynecologic anti-cancer compounds using libraries of approved drugs and bioactive compounds (AID 1345084); further: nearly all actives have a fitted effect of over 55% in size
# [1] = system: Es-2; details: Gynecologic cancer cell panel viability, ATPlite luminescence, 48 h; series mostly up to 57.5 µM
# Method in brief: (§1)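 Cells, 1,000 per well, plated 16 h, then exposed 48 h at 37 C to compounds. Viability by ATPlite luminescence after 15 min at room temperature.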
# [2] = system: HeLa; details: Gynecologic cancer cell panel viability, ATPlite luminescence, 48 h; series mostly up to 57.5 µM
# Method in brief: as §1
# [3] = system: PA-1; details: Gynecologic cancer cell panel viability, ATPlite luminescence, 48 h; series mostly up to 57.5 µM
# Method in brief: as §1
# [4] = system: SKOV3; details: Gynecologic cancer cell panel viability, ATPlite luminescence, 48 h; series mostly up to 57.5 µM
# Method in brief: as §1
# [5] = system: CASKI; details: Gynecologic cancer cell panel viability, ATPlite luminescence, 48 h; series mostly up to 57.5 µM
# Method in brief: as §1
# [6] = system: Hek293T; details: Gynecologic cancer cell panel viability, ATPlite luminescence, 48 h, control line for the selectivity index; series mostly up to 57.5 µM
# Method in brief: as §1
# [7] = system: JEG-3; details: Gynecologic cancer cell panel viability, ATPlite luminescence, 48 h; series mostly up to 57.5 µM
# Method in brief: as §1
# [8] = system: OV90; details: Gynecologic cancer cell panel viability, ATPlite luminescence, 48 h; series mostly up to 57.5 µM
# Method in brief: as §1
# [9] = system: Tov112D; details: Gynecologic cancer cell panel viability, ATPlite luminescence, 48 h; series mostly up to 57.5 µM
# Method in brief: as §1
# [10] = system: Tov-21-G; details: Gynecologic cancer cell panel viability, ATPlite luminescence, 48 h; series mostly up to 57.5 µM
# Method in brief: as §1
# Potency means the concentration at half of the fitted maximal effect.
compound,measurement,setting,value
O=C(Nc1ccnc(NC(=O)C2CC2)c1)c1c(Cl)cccc1Cl,Potency,[1],22.4 µM (active)
same,Potency,[2],17.8 µM (active)
same,Potency,[3],15.8 µM (active)
same,Potency,[4],inactive
C=C1C(=O)O[C@H]2C[C@@H](C)[C@@H]3CCC(=O)[C@@]3(C)C[C@H]12,Potency,[5],7.94 µM (active)
same,Potency,[2],inactive
same,Potency,[6],25.1 µM (active)
same,Potency,[7],15.8 µM (active)
same,Potency,[8],22.4 µM (active)
same,Potency,[9],inactive
COC1CC/C=C(\C)C(=O)Nc2cc(O)cc(c2)CC(C)CC(OC)C(O)C(C)/C=C(\C)C1OC(N)=O (stereo not given),Potency,[1],inactive
same,Potency,[2],inactive
same,Potency,[8],8.91 µM (active)
same,Potency,[10],3.98 µM (active)
COc1ccc(C#Cc2ccc(C(=O)N3CCC[C@@H](O)C3)c(F)c2)cc1,Potency,[1],12.6 µM (active)
same,Potency,[6],14.1 µM (active)
same,Potency,[7],inactive
same,Potency,[4],8.91 µM (active)
same,Potency,[10],7.08 µM (active)
same,Potency,[9],8.91 µM (active)
CN(C)CCCn1cc(C2=C(c3c[nH]c4ccccc34)C(=O)NC2=O)c2ccccc21,Potency,[1],28.2 µM (active)
same,Potency,[6],22.4 µM (active)
same,Potency,[7],inactive
O=c1ccc2ccc(OCCCCN3CCN(c4cccc5sccc45)CC3)cc2[nH]1,Potency,[2],inactive
same,Potency,[7],inactive
same,Potency,[3],inactive
same,Potency,[10],inactive
same,Potency,[9],inactive
C/C(=N\N=C(N)N)c1cc(NC(=O)CCCCCCCCC(=O)Nc2cc(/C(C)=N/N=C(N)N)cc(/C(C)=N/N=C(N)N)c2)cc(/C(C)=N/N=C(N)N)c1,Potency,[5],inactive
same,Potency,[2],inactive
same,Potency,[6],inactive
same,Potency,[7],inactive
same,Potency,[9],inactive
Cc1nc2ccc(-n3ncc(C(=O)c4cc5ccccc5[nH]4)c3N)cc2[nH]1,Potency,[2],28.2 µM (active)
same,Potency,[6],14.1 µM (active)
same,Potency,[8],14.1 µM (active)
same,Potency,[10],28.2 µM (active)
C=C(C)C(=O)O[C@H]1C[C@@](C)(O)C2(O)CCC(C)(/C=C3/OC(=O)C(COC)=C31)O2 (stereo not given in full),Potency,[1],11.2 µM (active)
same,Potency,[2],inactive
same,Potency,[3],10 µM (active)
same,Potency,[10],10 µM (active)
Cc1cc(NC(=O)c2cccc(NC(=O)/C=C/CN(C)C)c2)ccc1Nc1nccc(-c2cccnc2)n1,Potency,[1],inactive
same,Potency,[2],inactive
same,Potency,[7],inactive
same,Potency,[8],inactive
COc1ccc(-c2ccc3c(N4CCOCC4C)nc(N4CCOCC4C)nc3n2)cc1CO (stereo not given),Potency,[1],0.282 µM (active)
same,Potency,[6],0.316 µM (active)
same,Potency,[7],inactive
same,Potency,[3],0.282 µM (active)
same,Potency,[10],0.251 µM (active)
CN(C)C(=O)COC(=O)c1cc(-c2ccc(C3CCNCC3)cc2)c2ccc(-c3ccc(C(F)(F)F)cc3)cc2c1,Potency,[1],inactive
same,Potency,[6],inactive
same,Potency,[7],inactive
C=CC(=O)Nc1cccc(Nc2nc(Nc3ccc(OCCOC)cc3)ncc2F)c1,Potency,[2],11.2 µM (active)
same,Potency,[7],inactive
same,Potency,[3],10 µM (active)
same,Potency,[4],2.82 µM (active)
same,Potency,[9],4.47 µM (active)
C=C1C(=O)OC2/C=C(\COC(C)=O)CC/C=C(\C=O)CC(OC(=O)C(C)CC)C12 (stereo not given),Potency,[5],inactive
same,Potency,[2],inactive
same,Potency,[8],inactive
same,Potency,[3],11.2 µM (active)
Clc1ccc(Nc2nc3ccccc3c3nc(C4CCCCC4)[nH]c23)cc1Cl,Potency,[5],inactive
same,Potency,[7],inactive
same,Potency,[4],inactive
same,Potency,[10],inactive
same,Potency,[9],inactive
O=C(CCl)Nc1cccc(NC2=NS(=O)(=O)c3ccccc32)c1,Potency,[1],inactive
same,Potency,[7],inactive
same,Potency,[8],inactive
same,Potency,[10],inactive
CC(C)CC(=O)c1c(O)cc2c(c1O)C(CC(C)C)C1=C(O2)C(C)(C)C(=O)C(C)(C)C1=O (stereo not given),Potency,[1],inactive
same,Potency,[7],inactive
same,Potency,[8],inactive
C=C1C(=O)O[C@@H]2C(OC(=O)/C(C)=C\C)/C(C)=C\C(=O)/C=C(\C)C[C@H](O)[C@@H]12 (stereo not given in full),Potency,[2],inactive
same,Potency,[6],11.2 µM (active)
same,Potency,[8],inactive
same,Potency,[3],10 µM (active)
same,Potency,[4],inactive
same,Potency,[10],10 µM (active)
Nc1ncnc2c1c(-c1ccc(Oc3ccccc3)cc1)nn2[C@@H]1CCCNC1,Potency,[2],inactive
same,Potency,[7],inactive
same,Potency,[3],25.1 µM (active)
same,Potency,[10],inactive
COc1cc(CCc2cc(NC(=O)c3ccc(N4CC(C)NC(C)C4)cc3)n[nH]2)cc(OC)c1 (stereo not given),Potency,[5],inactive
same,Potency,[7],inactive
same,Potency,[9],inactive
C=C(C)[C@@H]1CC=C(COC(=O)NC(=O)c2ncn3c(=O)n(C)nnc23)CC1,Potency,[1],20 µM (active)
same,Potency,[2],31.6 µM (active)
same,Potency,[6],25.1 µM (active)
CCC(C)(OC(C)=O)C(=O)O[C@H]1[C@H](OC(C)=O)[C@]2(CO)[C@H](O)[C@H](O)[C@]3(C)C(=CCC4[C@@]5(C)CC[C@H](O[C@@H]6O[C@H](C(=O)O)[C@@H](O)[C@H](O[C@@H]7OC[C@H](O)[C@H](O[C@@H]8OC[C@H](O)[C@H](O)[C@H]8O)[C@H]7O)[C@H]6O[C@@H]6O[C@H](CO)[C@@H](O)[C@H](O)[C@H]6O)C(C)(C)C5CC[C@]43C)[C@@H]2CC1(C)C (stereo not given in full),"activity change, negative = cytotoxicity",[1],-8.22% [at 6.55 µM]
same,"activity change, negative = cytotoxicity",[2],-8.59% [at 6.55 µM]
same,"activity change, negative = cytotoxicity",[6],-17.4% [at 6.55 µM]
same,"activity change, negative = cytotoxicity",[7],-1.81% [at 6.55 µM]
same,"activity change, negative = cytotoxicity",[3],-11.2% [at 6.55 µM]
same,"activity change, negative = cytotoxicity",[4],-31.7% [at 6.55 µM]
same,"activity change, negative = cytotoxicity",[10],-3.66% [at 6.55 µM]
same,"activity change, negative = cytotoxicity",[9],-10.5% [at 6.55 µM]
CCN1CCN(Cc2ccc(NC(=O)c3ccc(C)c(Oc4ncnc5[nH]c(C)cc45)c3)cc2C(F)(F)F)CC1,Potency,[3],31.6 µM (active)
same,Potency,[10],11.2 µM (active)
C=CS(=O)(=O)NC1CCN(C(=O)CNc2cc(I)c(Cl)cc2OC)CC1,Potency,[7],inactive
same,Potency,[3],10 µM (active)
same,Potency,[4],inactive
C=CC(=O)N1CCC[C@@H](n2nc(-c3cccc(C(=O)Nc4ccc(C(C)C)c(C)c4)c3)c3c(N)ncnc32)C1,Potency,[6],inactive
same,Potency,[7],inactive
same,Potency,[3],inactive
same,Potency,[10],14.1 µM (active)
O=C(Nc1ccc(C(O)(C(F)(F)F)C(F)(F)F)cc1)c1ccc(C(F)(F)F)cc1,Potency,[7],inactive
COCc1c(Cl)ccc2c1CC[C@H]2c1ncc[nH]1,Potency,[8],inactive
same,Potency,[10],10 µM (active)
O=C(c1ccccc1)c1c(O)cc(O)cc1O[C@@H]1O[C@H](CO)[C@@H](O)[C@H](O)[C@H]1O,Potency,[3],11.2 µM (active)
same,Potency,[4],inactive
same,Potency,[9],11.2 µM (active)
COC(=O)C1=CO[C@@H](O[C@@H]2O[C@H](CO)[C@@H](O)[C@H](O)[C@H]2O)[C@H]2[C@@H]1C=C[C@]21C=C([C@H](C)OC(=O)/C=C/c2ccc(O)cc2)C(=O)O1,Potency,[8],inactive
same,Potency,[3],12.6 µM (active)
same,Potency,[4],8.91 µM (active)
C=C1C(=O)O[C@@H]2C3=C(C)CCC[C@]3(C)CC[C@@]12O,Potency,[2],inactive
same,Potency,[7],inactive
same,Potency,[4],inactive
O=C(NC1CCN(CCCCC2(C(=O)NCC(F)(F)F)c3ccccc3-c3ccccc32)CC1)c1ccccc1-c1ccc(C(F)(F)F)cc1,Potency,[3],31.6 µM (active)

# Reference: PubChem BioAssay (NCATS)
